# Experimental data: the supplement of paper PMC6607015
# Counter-ions that a name gives are not always drawn.
# What was measured:
# Conditions in all cases: compound concentration in added solution (µM; 5 µl added to 20 µl cells): 10; 18 h
# A431 [1] = assay: LBPA endosome anti-LBPA integrated intensity (sum per cell), Z-score; higher = more LBPA staining
# Outline: (§1)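 HeLa MZ or A431 cells (3,500/well in 20 µl) were seeded onto 5 µl of 10 µM compound solution in duplicate 384-well imaging plates, incubated 18 h, then fixed in 4% PFA. Cells were stained with 6C4 anti-LBPA antibody, filipin, propidium iodide and CellTracker green, and four 20× images were taken per well. MetaXpress segmentation gave per-cell integrated LBPA or filipin intensity, either whole-cell or within LBPA endosomes. Values are Z-scores normalised in AcuityXpress.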
# HeLa MZ [2] = assay: as above
# Outline: as §1
# A431 [3] = assay: whole-cell filipin (free cholesterol) integrated intensity, Z-score; higher = more cholesterol staining
# Outline: as §1
# HeLa MZ [4] = assay: as above
# Outline: as §1
# A431 [5] = assay: filipin (cholesterol) integrated intensity within LBPA endosomes, Z-score; higher = more cholesterol in LBPA endosomes
# Outline: as §1
# HeLa MZ [6] = assay: as above
# Outline: as §1
SMILES,LBPA endosome anti-LBPA integrated intensity (z-score) (A431 [1]),LBPA endosome anti-LBPA integrated intensity (z-score) (HeLa MZ [2]),whole-cell filipin (z-score) (A431 [3]),whole-cell filipin (z-score) (HeLa MZ [4]),filipin (z-score) (A431 [5]),filipin (z-score) (HeLa MZ [6])
CC(=O)N(O)CCCCCNC(=O)CCC(=O)N(O)CCCCCNC(=O)CCC(=O)N(O)CCCCCN [Deferoxamine mesylate],-0.408,-0.755,0.541,-0.469,-0.422,-0.499
CN1CCN(c2c(F)cc3c(=O)c(C(=O)O)cn(CCF)c3c2F)CC1 [Fleroxacin],-0.492,-0.0484,-0.0639,0.23,-0.354,-0.239
CC(C)(Sc1cc(C(C)(C)C)c(O)c(C(C)(C)C)c1)Sc1cc(C(C)(C)C)c(O)c(C(C)(C)C)c1 [Probucol],-0.46,-0.408,-0.766,-0.622,-0.482,-0.445
Nc1nnc(-c2cccc(Cl)c2Cl)c(N)n1 [Lamotrigine],-0.222,1.64,0.954,3.15,-0.396,-0.375
Cc1cccc(Nc2ccccc2C(=O)O)c1C [Mefenamic acid],-0.573,-1.34,-0.793,-0.4,-0.497,-0.72
"C[C@](N)(Cc1ccc(O)c(O)c1)C(=O)O [Methyldopa (L,-)]",-0.446,-0.811,-0.449,0.0391,-0.366,-0.319
COc1ccc(C(=O)c2ccccc2)c(O)c1 [Oxybenzone],-0.5,-0.722,-0.24,0.387,-0.525,-0.452
C[C@]12C=CC(=O)C=C1CC[C@@H]1[C@@H]2C(=O)C[C@@]2(C)[C@H]1CC[C@]2(O)C(=O)CO [Prednisone],-0.485,-0.977,-0.505,0.0271,-0.452,-0.412
Cc1cccc(CN2CCN(C(c3ccccc3)c3ccc(Cl)cc3)CC2)c1 (centres undefined) [Meclozine dihydrochloride],-0.277,-0.335,-0.336,-0.815,-0.233,-0.413
CN1CCC(=C2c3ccccc3CCc3sccc32)CC1 [Pizotifen malate],2.92,2.11,2.58,-0.0276,2.82,1.53
CC/C(=C(\c1ccccc1)c1ccc(OCCN(C)C)cc1)c1ccccc1 [Tamoxifen citrate],2.11,0.441,0.819,0.438,2.05,2.47
CCCC1O[C@@H]2C[C@H]3[C@@H]4CCC5=CC(=O)C=C[C@]5(C)[C@H]4[C@@H](O)C[C@]3(C)[C@]2(C(=O)CO)O1 (some centres undefined) [Budesonide],-0.313,-0.695,0.452,0.254,-0.143,0.318
c1ccc(-c2ccc(C(c3ccccc3)n3ccnc3)cc2)cc1 (centres undefined) [Bifonazole],-0.285,0.816,0.345,0.00932,-0.374,-0.192
O=C(O)c1cn(-c2ccc(F)cc2)c2cc(N3CCNCC3)c(F)cc2c1=O [Sarafloxacin],-0.35,-0.0848,0.000583,-0.426,-0.428,-0.434
NCCCC[C@H](N[C@@H](CCc1ccccc1)C(=O)O)C(=O)N1CCC[C@H]1C(=O)O [Lisinopril],-0.555,-0.949,-0.886,-0.862,-0.636,-0.71
CN(C)CCOC1=Cc2ccccc2Sc2ccc(Cl)cc21 [Zotepine],3.49,1.41,1.18,-0.352,3.08,1.71
CCCc1nc(C)c2c(=O)nc(-c3cc(S(=O)(=O)N4CCN(CC)CC4)ccc3OCC)[nH]n12 [Vardenafil],-0.314,1.35,0.127,0.375,-0.156,0.224
Nc1nc(O)c2ncn(CCC(CO)CO)c2n1 [Penciclovir],-0.596,-1.08,-0.223,0.234,-0.512,-0.438
CCc1nn(CCCN2CCN(c3cccc(Cl)c3)CC2)c(=O)n1CCOc1ccccc1 [Nefazodone HCl],0.334,2.39,0.625,0.969,0.483,1.14
CCN(CC)C(=O)/C(C#N)=C/c1cc(O)c(O)c([N+](=O)[O-])c1 [Entacapone],-0.554,-0.84,-0.719,0.0172,-0.479,-0.52
Cn1c(=O)c2c(ncn2CC(=O)O)n(C)c1=O [Acefylline],-0.332,0.383,-0.237,-0.0327,-0.446,-0.485
COc1ccc(/C=C/C(=O)Nc2ccccc2C(=O)O)cc1OC [Tranilast],-0.353,-0.361,-0.609,-0.648,-0.443,-0.608
C[C@]12CC[C@@H]3c4ccc(OS(=O)(=O)O)cc4CC[C@H]3[C@@H]1CCC2=O [Estropipate],-0.486,-0.706,-0.265,-0.499,-0.418,-0.5
CC(=O)[C@@]1(O)CC[C@H]2[C@@H]3C[C@H](C)C4=CC(=O)C=C[C@]4(C)[C@@]3(F)[C@@H](O)C[C@@]21C [Fluorometholone],-0.292,-0.618,-0.262,-0.2,-0.289,-0.522
N#CC(c1ccc(Cl)cc1)c1c(Cl)cc(-n2ncc(=O)[nH]c2=O)cc1Cl (centres undefined) [Diclazuril],-0.281,0.505,0.197,0.559,-0.215,-0.204

SMILES,LBPA endosome anti-LBPA integrated intensity (z-score) (A431 [1]),LBPA endosome anti-LBPA integrated intensity (z-score) (HeLa MZ [2]),whole-cell filipin (z-score) (A431 [3]),whole-cell filipin (z-score) (HeLa MZ [4]),filipin (z-score) (A431 [5]),filipin (z-score) (HeLa MZ [6])
CCN(CC)C(=O)N1CCN(C)CC1 [Diethylcarbamazine citrate],-0.522,-0.824,-0.731,-0.758,-0.529,-0.553
COc1ccc(C(=O)NCc2cccnc2)cc1C(=O)NCc1cccnc1 [Picotamide monohydrate],-0.303,-0.286,-0.472,-0.0549,-0.457,-0.612
CCc1c2c(nc3ccc(OC(=O)N4CCC(N5CCCCC5)CC4)cc13)-c1cc3c(c(=O)n1C2)COC(=O)[C@]3(O)CC [Irinotecan Hydrochloride],0.102,3.21,3.24,3.96,0.0471,-0.0232
Nc1c2c(nc3ccccc13)CCCC2 [Tacrine hydrochloride],0.535,0.705,-0.59,0.0516,0.0216,0.583
CC[C@@H]1C(=O)OC[C@@H]1Cc1cncn1C [Pilocarpine nitrate],-0.402,-0.0375,-0.715,-0.63,-0.502,-0.573
C[C@H]1O[C@H](O[C@H]2[C@H](O)[C@@H](O)[C@@H](O[C@H]3[C@H](O)[C@@H](O)C(O)O[C@@H]3CO)O[C@@H]2CO)[C@H](O)[C@@H](O)[C@@H]1N[C@H]1C=C(CO)[C@@H](O)[C@H](O)[C@H]1O (some centres undefined) [Acarbose],-0.482,-0.645,-0.828,-0.123,-0.508,-0.442
CCCNC(C)(C)COC(=O)c1ccccc1 [Meprylcaine hydrochloride],-0.522,-0.427,-0.299,-0.094,-0.429,-0.419
Nc1ccc(S(=O)(=O)Nc2ccnn2-c2ccccc2)cc1 [Sulfaphenazole],-0.541,-1.02,-0.89,-1.05,-0.533,-0.671
CCOc1ccccc1OCC1CNCCO1 (centres undefined) [Viloxazine hydrochloride],-0.217,0.639,-0.124,-0.0106,-0.346,-0.261
COc1ccc2c(c1)C(=O)N(CCc1ccc(S(=O)(=O)NC(=O)NC3CCCCC3)cc1)C(=O)C2(C)C [Gliquidone],-0.483,0.216,-0.152,-0.511,-0.531,-0.598
Cc1cc(NS(=O)(=O)c2ccc(N)cc2)no1 [Sulfamethoxazole],-0.371,-0.141,-0.446,-0.158,-0.446,-0.3
CN(C)CCCN1c2ccccc2Sc2ccccc21 [Promazine hydrochloride],2.06,2.59,1.2,-0.208,1.35,1.31
O=C1c2c(O)cccc2Cc2cccc(O)c21 [Anthralin],-0.344,0.592,0.169,2.01,-0.334,-0.134
Nc1ccn([C@H]2CC[C@@H](CO)O2)c(=O)n1 [Zalcitabine],-0.426,-0.556,0.221,0.402,-0.388,-0.459
CC(=O)CC(c1ccccc1)c1c(O)c2ccccc2oc1=O (centres undefined) [Warfarin],-0.409,0.393,0.206,0.0343,-0.461,-0.372
CCN(CC)CCOCCOC(=O)C1(c2ccccc2)CCCC1 [Carbetapentane citrate],0.618,1.63,0.819,0.39,0.894,0.461
NC[C@H]1O[C@H](O[C@H]2[C@H](O[C@@H]3O[C@H](CO)[C@@H](O)[C@H]3O)[C@@H](O)[C@H](N)C[C@@H]2N)[C@H](N)[C@@H](O)[C@@H]1O [Ribostamycin sulfate salt],-0.548,1.92,-0.165,2.24,-0.516,-0.59
COc1ccc(C(Cl)=C(c2ccc(OC)cc2)c2ccc(OC)cc2)cc1 [Chlorotrianisene],-0.163,-0.13,0.392,-0.127,-0.183,-0.174
CC(C)NC[C@@H](O)COc1ccc(CC(N)=O)cc1 [(R)-(+)-Atenolol],-0.596,-1.65,-0.23,-0.591,-0.512,-0.472
CN1CCCC(CC2c3ccccc3Sc3ccccc32)C1 (centres undefined) [Metixene hydrochloride],3.73,1.25,0.301,-0.563,3.15,1.94
CN(C)CCCSC(=N)N [Dimaprit dihydrochloride],-0.577,-1.27,-0.259,-0.607,-0.452,-0.519
CCC(=O)OCC(=O)[C@@]1(OC(=O)CC)[C@@H](C)C[C@H]2[C@@H]3CCC4=CC(=O)C=C[C@]4(C)[C@@]3(Cl)[C@@H](O)C[C@@]21C [Beclomethasone dipropionate],-0.15,0.711,0.251,-0.00746,-0.116,0.00681
CC(C)COCC(CN(Cc1ccccc1)c1ccccc1)N1CCCC1 (centres undefined) [Bepridil hydrochloride],1.46,1.74,-0.0149,-0.717,2.11,0.331
CN(C)c1ccc(O)c2c1C[C@H]1C[C@H]3[C@H](N(C)C)C(O)=C(C(N)=O)C(=O)[C@@]3(O)C(O)=C1C2=O [Minocycline hydrochloride],-0.618,-1.91,-1.01,-1.52,-0.639,-0.888
